High-throughput results deposited in PubChem by National Center for Advancing Translational Sciences (NCATS).
Luc counter: Kinase-Glo luciferase inhibition (counter-screen); 0.28% of 200,000 active; Potency, µM (top dose mostly 38.3 µM), for inactives: top-dose activity change, negative = inhibition, actives largely listed as inhibitors; Kinase-Glo luciferase, ATP luminescence, 8 min; active = well fitted inhibition curve with a large enough effect; inconclusive = small, poorly fitted or top-dose-only effect; also: potency is read from the fitted curve at half-maximal effect; nearly all actives have a fitted effect of over 60% in size
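Light output from Kinase-Glo luciferase with luciferin and 10 uM ATP in 50 mM imidazole pH 7.2, KCl, MgCl2, Tween 20, BSA; compound pin-delivered, 8-min ambient incubation, then luminescence read.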
ALDH1A1 inh: blocks purified human ALDH1A1 activity. Potency, µM (doses to about 75.3 µM), without a hit: at the top dose activity, negative = inhibition, hits mostly inhibitors. Purified ALDH1A1, NADH fluorescence, propionaldehyde substrate. P00352. 7.3% of 220,000 active;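 also: potency is read from the fitted curve at half-maximal effect; plate controls were no enzyme wells and a reference inhibitor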
PNC inhibitor: blocks assembly of the perinucleolar compartment; 3.1% of 140,000 active; AID 2417; activity change (PNC), negative = inhibition, % at 10 µM; PC3M PTB-GFP, PNC prevalence imaging, 16 h; stronger effect = lower value;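 active = readout at or below -70, meaning at least 70% loss of cells showing the perinucleolar compartment, a nuclear body marking cancer cells; inconclusive = readout between -30 and a set limit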;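 also: plate controls were DMSO wells for no effect and camptothecin positive control wells for full effect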
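Read-out is percentage of cells bearing a perinucleolar compartment, from automated 20x imaging of fixed, Hoechst-stained PC3M PTB-GFP cells. Cells were seeded 4 h, then exposed 16 h to compound (23 nl of library stock) in duplicate plates.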
LMNA splice mod: changes lamin A minigene splicing in HeLa cells; 0.01% of 200,000 active; Potency, µM (titrated, usually from 46.1 µM), for the others: at the highest dose ratio change, negative = inhibition, actives largely listed as inhibitors; HeLa LMNA splicing GFP/RFP minigene ratio, 48 h; active = well fitted inhibition curve with a large enough effect in the signal ratio, with a control signal flat, not every such curve was filed as active; inconclusive = small, poorly fitted or top-dose-only effect, or effect the other way, or a change in a side signal; the % refers to the signal ratio; also: potency is read from the fitted curve at half-maximal effect
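S3 HeLa stable clones carrying a lamin A-EGFP splicing minigene plus DsRed2 were seeded at 600 cells/well in Opti-MEM with 2% FBS, pin-dosed and incubated 48 h at 37°C. Acumen cytometry (488 nm) gave the GFP/RFP total-intensity ratio.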
HPGD block: inhibitors of human 15-hydroxyprostaglandin dehydrogenase (HPGD) | purified HPGD, NADH fluorescence kinetic, PGE2 substrate | Potency, µM, for inactives: at the top dose activity change, negative = inhibition, hits mostly inhibitors | 4.3% of 150,000 active | AID 894; also: potency is read from the fitted curve at half-maximal effect
Target sequence (P15428 whole entry, looked up): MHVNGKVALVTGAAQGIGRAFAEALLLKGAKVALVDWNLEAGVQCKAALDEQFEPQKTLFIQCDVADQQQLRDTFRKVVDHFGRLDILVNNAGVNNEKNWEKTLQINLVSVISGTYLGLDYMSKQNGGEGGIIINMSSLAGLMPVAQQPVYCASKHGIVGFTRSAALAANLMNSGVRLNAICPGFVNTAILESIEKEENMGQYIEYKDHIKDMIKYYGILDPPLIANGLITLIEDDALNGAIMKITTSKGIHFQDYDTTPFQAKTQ
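NADH formation kinetics: reaction with 30 uM PGE2 and 1 mM NAD+ (final), 20 nM enzyme, Tris-HCl pH 8 with Tween 20, after 15 min compound preincubation at room temperature. Fluorescence change, last versus first of five reads.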
* marks the source's active call; other numbers are inactive results; u = inconclusive; x = no result shown; [ ] = remark or other dose. An excerpt weighted towards active compounds, which were near 10% of everything screened. Unless noted, calls follow the shape of the dose curve; as a rule, active = well fitted inhibition curve with a large enough effect (not every such curve was filed as active); inconclusive = small, poorly fitted or top-dose-only effect, or another doubt; inactive = no such curve, though single readings can be large or run the other way. Unless noted, % is scaled to controls: 0 for no effect and ±100 for the full control effect.

SMILES	Luc counter	ALDH1A1 inh	PNC inhibitor	LMNA splice mod	HPGD block
CC(=O)Nc1c(C(=O)NCc2ccccc2)nnn1Cc1ccccc1	-2%	1%	-12	-1%	-2%
CNc1ccc(/C=C2\COc3ccccc3C2=O)cc1[N+](=O)[O-]	-3%	14%	11	13%	1.6µM*
Cc1ccc2c(c1)C(c1ccc(F)cc1)N(C(=O)c1cc3ccccc3oc1=O)CC(=O)N2 (centres undefined)	11%	u	-89*	u	-6%
O=C(NC1CC(=O)N(c2ccccc2)C1)c1cccs1 (centres undefined)	x	x	x	-2%[46 µM]	x
Cc1nc2ccccn2c(=O)c1CCN1CCC(C(=O)c2ccc(F)cc2)CC1	0%	-12%	-7	-6%	u
CCSc1nnc(NC(=O)c2nn(C(C)C)c(=O)c3ccccc23)s1	1%	25µM*	u	-10%	-16%
COc1cccc(-n2nnnc2SCC(=O)N2CCCc3ccccc32)c1	-1%	5.6µM*	u	-4%	-13%
CCN(C(=O)c1ccco1)c1nnc(-c2ccc(OC)cc2)s1	-22%	u	-100*	-2%	u
CCN(C(=O)Cn1cnc2cc([N+](=O)[O-])ccc2c1=O)C1CCS(=O)(=O)C1 (centres undefined)	-1%	7%	x	12%[46 µM]	x
Cc1c(C(=O)NN)sc(-c2ccccc2)c1C#N	-3%	1.3µM*	x	x	x
O=C(O)[C@@H]1C[C@H](C(=O)O)N1	-4%	-12%	x	u	-15%
CC1CCN(C(=O)C2CCN(S(=O)(=O)c3cccc4nonc34)CC2)CC1	-2%	u	40	-1%	16µM*
CC1=CC(=O)C2=C(C)C[C@H](OC(=O)Cc3ccccc3)C3[C@H](OC(=O)[C@H]3C)C12 (some centres undefined)	0%	u	x	x	-3%
CCCOC(=O)c1ccc(NS(=O)(=O)c2cccs2)cc1	-1%	u	u	u	18µM*
COc1cccc(CNC(=O)C2CCN(S(=O)(=O)N3CCCCC3)CC2)c1	-2%	10µM*	11	11%	-12%
N#CCCn1c(=O)c(-c2cccc(C#N)c2)nc2cnc(N3CCOCC3)nc21	x	u	x	5%	x
Cc1c(Cl)cccc1NC(=O)Cn1c(=O)nc(-c2ccccc2)c2ccccc21	x	x	x	4%[46 µM]	x
COc1cc(-c2nc3c(c(C)nn3-c3ccccc3)c3cc(OC)c(OC)cc23)ccc1O	-2%	u	-109*	9%[0.0737 µM]	u
Cc1ccc(/C=c2/sc3nnc(-c4ccccc4Cl)n3c2=O)o1	-3%	u	u	6%	-22%
COc1ccc(C(=O)NC(CC(=O)O)c2cc([N+](=O)[O-])ccc2Cl)c(SC)c1 (centres undefined)	12%	8.9µM*	x	19%[9.22 µM]	x
COc1ccc(N(C(=O)CNC(=O)c2ccco2)C(C(=O)NC2CCCCC2)c2ccco2)cc1 (centres undefined)	1%	0%	-127*	-2%	-5%
CNc1nn(-c2cccc(Cl)c2)nc1N	-5%	2µM*	u	u	-18%
COc1ccc(/C=C(\C#N)C(=O)NCCc2ccccc2)cc1OCc1ccccc1	-5%	u	48	u	u
O=C(O)CC1S/C(=N/N=C/c2ccc(Br)cc2)N(c2ccccc2)C1=O (centres undefined)	x	14µM*	x	x	x
Cc1cn(C)c(CC(=O)Nc2ccc(F)cc2Cl)c1C(=O)O	x	x	x	7%[46 µM]	x
SMILES	Luc counter	ALDH1A1 inh	PNC inhibitor	LMNA splice mod	HPGD block
O=c1oc2ccccc2c(NCc2ccccc2F)c1[N+](=O)[O-]	2%	1.1µM*	-11	-7%	16µM*
CN1CC(=O)N(CC(=O)Nc2ccc(SC(F)F)cc2)C1=O	1%	1%	x	-9%[9.22 µM]	x
N#Cc1c(NC(=O)c2ccccc2)sc2c1CCCCC2	-12%	u	36	-5%	u
CC(=O)n1c(COS(C)(=O)=O)nc2ccccc21	-2%[7.66 µM]	4%[13.5 µM]	x	x	-7%
O=c1c2ccccc2c2ccccc2c(=O)n1Cc1ccco1	0%	-9%	0	6%	-16%
COc1ccc(CNC(=O)COC(=O)C2CC3C=CC2C3)cc1 (centres undefined)	4%	11µM*	5	-5%	u
O=C(O)c1cccc(Cn2c(Cl)c(/C=N/NC(=O)c3ccccc3)sc2=O)c1	1%	0%	29	u	-28%
